The list is not random: actives were taken first. Their share in the collection is about 0.51%.
Tat transport: E. coli Tat transport inhibition; E. coli MC4100 TorA-mCherry Tat export, fluorescence; AID 488895; inhibition, % at 10 µM; 340,000 tested, 0.036% active;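 active = mean replicate inhibition at least 50% and at least half of replicates individually reaching 50%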;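 also: exported cargo escapes ClpAP degradation while cytoplasmic cargo is degraded and loses fluorescence; 0% = median of neutral control wells and 100% = median of NaSCN control wells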
AddAB inh: less growth of phage-infected E. coli with AddAB; 330,000 tested, 0.29% active; inhibition, % at 11.9 µM; E. coli expressing H. pylori AddAB, absorbance growth; AID 435030; in the data active = inhibition above about 12%;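 also: 0% = vehicle wells of infected cells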
E coli growth-1: inhibitors of Escherichia coli growth. OD600, 23 h; stronger effect = lower value. OD600 absorbance (no concentration beside the values). 330,000 tested, 0.21% active;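 active = OD600 absorbance below the run mean of sample wells minus 3.6 SD, in any replicate, cut at about 0.56 in these data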
E coli growth-2: counter-screen for AddAB inhibitors: E. coli growth inhibition; E. coli V3065 growth, OD600 absorbance, 18 h; inhibition, % at 11.9 µM; 330,000 tested, 0.27% active;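 active = inhibition above the campaign's mean inhibition across all tested compounds plus 3 SD, cut at about 9.9% in these data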;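 also: uninfected addAB+ strain grown without phage in ampicillin broth; 0% = DMSO wells and 100% = ciprofloxacin 0.95 µg/ml wells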
phage Ecoli inh: E. coli growth loss with phage present. growth absorbance. inhibition, % at 11.9 µM. 360,000 tested, 0.26% active; in the data active = inhibition above about 11%
RecBCD conf: growth loss of phage-infected V66 E. coli, RecBCD confirmation screen | shares compounds with phage Ecoli inh | E. coli V66 + T4 2- phage, growth OD | inhibition, % at 11.9 µM | 890 tested, 45% active;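 active = mean inhibition over triplicates exceeding the hit threshold derived in the original primary screen, cut at about 11% in these data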
Ecoli viability: counter-screen for RecBCD inhibitors: inhibitors of bacterial viability | shares compounds with phage Ecoli inh | E. coli viability, absorbance (OD) growth | inhibition, % at 11.9 µM | 890 tested, 29% active | AID 651983; in the data active = inhibition above about 20%;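 also: E. coli strain V66 grown with compound alone and no phage infection; 0% = bacteria with DMSO vehicle only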
AddAB counter: growth loss of phage-infected AddAB E. coli, RecBCD counter-screen. 890 tested, 45% active. AID 651984. shares compounds with phage Ecoli inh. inhibition, % at 11.9 µM. E. coli expressing H. pylori AddAB + T4 phage, OD growth; gene 2 mutant T4, recBCD-deleted host;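 active = mean inhibition above the solvent-only control wells' mean plus 3 SD, cut at about 22% in these data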;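 also: higher means less bacterial growth from phage killing when AddAB is blocked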
Starred values were filed as active, the others as inactive.

Results for O=c1[nH]nnc2c1ncn2C1OC(CO)C(O)C1O (stereo not given) ?
phage Ecoli inh: 16.5*; RecBCD conf: 23.3*; Ecoli viability: 16.6; AddAB counter: 28.3*

Results for Cc1c(Cc2ccc3c(c2)OCO3)sc(NC(=O)C(C)(C)C)c1C#N ?
Tat transport: -2.2; AddAB inh: 0.2; E coli growth-1: 0.791; E coli growth-2: -0.6; phage Ecoli inh: 100.1*; RecBCD conf: -1.5; Ecoli viability: -1.5; AddAB counter: -1.2

Results for CC(NC(=O)Nc1cccc([N+](=O)[O-])c1)(C(F)(F)F)C(F)(F)F ?
Tat transport: -10.6; AddAB inh: 3.7; E coli growth-1: 0.626; E coli growth-2: -0.1; phage Ecoli inh: 13.9*; RecBCD conf: 6.5; Ecoli viability: 7.4; AddAB counter: 5.5

Results for CCNS(=O)(=O)c1ccc(NC(=O)Cn2nc(C(F)(F)F)cc2C)cc1 ?
Tat transport: -10.1; AddAB inh: 11.2; E coli growth-1: 0.685; E coli growth-2: 10.5*; phage Ecoli inh: 12.0*; RecBCD conf: 4.5; Ecoli viability: 5.5; AddAB counter: 7.4

What do the screens show for `O=C1SCCN1N=Cc1ccc([N+](=O)[O-])o1`?
Tat transport: -2.0; E coli growth-1: 0.063*; phage Ecoli inh: 68.5*; RecBCD conf: 61.8*; Ecoli viability: 98.2*; AddAB counter: 99.8*

How did O=[N+]([O-])c1ccc(-c2nc(Cl)c3c(n2)CCCC3)o1 do in these assays?
phage Ecoli inh: 97.1*; RecBCD conf: 76.2*; Ecoli viability: 96.5*; AddAB counter: 100.1*

How did CCCCCCCCCC(=O)N1CCN(c2cc3c(cc2F)c(=O)c(C(=O)O)cn3CC)CC1 do in these assays?
Tat transport: 0.4; AddAB inh: -0.4; E coli growth-1: 0.562; E coli growth-2: 1.4; phage Ecoli inh: 0.7

How did CC(CC(=O)Nc1ccc(C)c(Cl)c1)=NNC(=O)c1cccc(O)c1 do in these assays?
E coli growth-1: 0.67

Results for CC(C)(C)C1C=C(C(=O)O)OC(OCCCCO)C1 (stereo not given) ?
E coli growth-1: 0.704

Results for CCN(CC)S(=O)(=O)c1cccc(C(=O)N/N=C/c2ccc(O)c(O)c2O)c1 ?
Tat transport: 5.2; AddAB inh: 13.6*; E coli growth-2: 9.6; phage Ecoli inh: 13.6*; RecBCD conf: 5.6; Ecoli viability: 5.4; AddAB counter: 8.2

What do the screens show for `Cc1ccc(CN2CCN(CC(=O)NN=Cc3c[nH]c4ccccc34)CC2)cc1`?
E coli growth-1: 0.71

Results for COc1ccc(C=NNC(=O)c2ccc(Br)cc2)c(OC)c1 ?
E coli growth-1: 0.679

What do the screens show for `N#CCCN(C(=O)CSc1nc2ccccc2c(=O)[nH]1)c1ccc(F)cc1`?
Tat transport: -0.2; AddAB inh: -0.5; E coli growth-1: 0.667; E coli growth-2: -2.2; phage Ecoli inh: 12.1*; RecBCD conf: 0.7; Ecoli viability: 0.6; AddAB counter: -0.2

Results for CCCC(=NNC(=O)Cc1csc(N2CCOCC2)n1)c1ccccc1 ?
E coli growth-1: 0.693

Results for CCC[C@@H](CN1CCC[C@H]1CN1C(N)=NC[C@@H]1Cc1ccccc1)N1C[C@@H](Cc2ccccc2)N(CCc2ccc(Cl)c(Cl)c2)C1=N ?
Tat transport: 2.5; AddAB inh: 2.4; E coli growth-2: 3.1; phage Ecoli inh: 4.2

Results for CCCN1CCC(=O)N(C(CSc2ccccc2)Cc2ccccc2)CC1 (stereo not given) ?
E coli growth-1: 0.642

Results for O=C(NCCN1CCCCC1)C(=NO)c1ccccc1 ?
E coli growth-1: 0.736

Results for O=c1[nH]nc(-c2ccc([N+](=O)[O-])o2)c(=O)[nH]1 ?
Tat transport: 40.4; E coli growth-1: 0.523*; phage Ecoli inh: 22.3*; RecBCD conf: 15.9*; Ecoli viability: 17.1; AddAB counter: 91.2*

What do the screens show for `CC(C)n1ncc2c(C(=O)O)cc(C3CC3)nc21`?
Tat transport: -10.6; AddAB inh: -0.1; E coli growth-1: 0.736; E coli growth-2: -5.0; phage Ecoli inh: -1.8

High-throughput results as filed in PubChem BioAssay.
